# Bcl-2 Bim block = inhibitors of Bim-Bcl-2 binding, primary screen, biochemical, multiplexed, human Bcl-2 family | AID 950, 2007 | hit rate 0.06% among 190,000 | Apoptosis regulator Bcl-2 (Homo sapiens), P10415 | Bead-based flow cytometry, Bim peptide-Bcl-2 binding | inhibition, % at 10 µM; in the data active = inhibition above about 40%;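 note: 0% = no compound wells with probe peptide and 100% = reference peptide inhibitor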
# Bim-Bcl-B = inhibitors of Bim-Bcl-B binding, primary screen, biochemical, multiplexed, human Bcl-2 family. Bcl-2-like protein 10 (Homo sapiens), Q9HD36. bead-based flow cytometry, Bim peptide-Bcl-B binding. inhibition, % at 10 µM. hit rate 0.073% among 190,000;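 note: 0% = tracer peptide without compound and 100% = reference inhibitor peptide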
# Bfl-1 Bim block = inhibitors of Bim binding to Bfl-1, primary screen, biochemical, multiplexed, bead-based flow cytometry; Bcl-2-related protein A1 (Homo sapiens), Q16548; Bim-Bfl-1 binding inhibition; inhibition, % at 10 µM; hit rate 0.12% among 190,000;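 note: 0% = wells without compound plus tracer and 100% = blocker peptide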
# Bim-Bcl-XL = inhibitors of Bim-Bcl-XL binding, primary screen, biochemical, multiplexed, bead flow cytometry, human Bcl-XL; Bcl-2-like protein 1 (Homo sapiens), Q07817; Bim peptide-Bcl-XL binding, fluorescence; inhibition, % at 10 µM; hit rate 0.04% among 190,000; AID 1007, 2008
# Bcl-W Bim block = inhibitors of Bim binding to Bcl-W, primary screen, biochemical, multiplexed, bead-based flow cytometry | Bcl-2-like protein 2 (Homo sapiens), Q92843 | Bim peptide-Bcl-W binding | hit rate 0.02% among 190,000 | inhibition, % at 10 µM;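 note: 0% = bound tracer without compound and 100% = peptide blocker; higher means less fluorescent Bim peptide bound to Bcl-W beads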
# Furin inhibitor = human furin inhibitors, primary screen, biochemical, fluorescence intensity; hit rate 0.061% among 220,000; P09958; purified furin, fluorogenic substrate cleavage; inhibition, % at 20 µM or 30 µM; in the data active = inhibition above about 25%
# Target sequence (P09958 108-714 limits assumed): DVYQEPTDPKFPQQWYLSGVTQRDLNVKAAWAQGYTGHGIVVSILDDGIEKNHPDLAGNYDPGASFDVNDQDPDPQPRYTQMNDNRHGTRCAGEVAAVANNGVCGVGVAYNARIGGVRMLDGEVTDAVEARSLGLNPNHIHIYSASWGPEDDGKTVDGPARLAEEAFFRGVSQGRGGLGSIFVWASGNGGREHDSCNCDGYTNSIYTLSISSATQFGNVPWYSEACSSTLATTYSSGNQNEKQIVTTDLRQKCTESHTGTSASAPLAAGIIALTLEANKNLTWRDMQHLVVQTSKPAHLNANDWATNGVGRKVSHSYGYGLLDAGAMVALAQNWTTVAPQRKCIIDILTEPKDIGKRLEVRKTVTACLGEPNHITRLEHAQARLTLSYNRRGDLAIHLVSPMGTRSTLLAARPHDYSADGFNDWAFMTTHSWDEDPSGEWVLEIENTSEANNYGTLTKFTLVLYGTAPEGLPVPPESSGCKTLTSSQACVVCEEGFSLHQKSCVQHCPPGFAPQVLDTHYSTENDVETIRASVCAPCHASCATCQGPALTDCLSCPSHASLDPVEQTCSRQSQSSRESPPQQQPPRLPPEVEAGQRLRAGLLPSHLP
# The depositor's hits bear a star; · = not tested or not shown. Only some compounds are listed: those with a hit (about 0.25% of all), similar ones and a draw of the others. Cut-off read from the data, not from the text of the source, unless noted: active = inhibition above about 40%.
SMILES,Bcl-2 Bim block,Bim-Bcl-B,Bfl-1 Bim block,Bim-Bcl-XL,Bcl-W Bim block,Furin inhibitor
O=[N+]([O-])c1cccc(OCc2cn3cccnc3n2)c1,2.0,0.0,2.0,-2.0,0.0,-7.3
Cc1ccc(-c2nnc(Cc3ccc(Cl)cc3)o2)cc1,92.0*,87.0*,67.0*,28.0,35.0,-2.2
NC(=O)CSc1nnc(Cn2cnc3ccccc32)o1,10.0,-2.0,65.0*,16.0,36.0,-11.7
O=C1c2ccccc2C(=O)c2cc(S(=O)(=O)Nc3ccccc3)ccc21,0.0,41.0*,-1.0,-6.0,-5.0,-26.3
Cc1ccc(/C=C/C(=O)c2ccccc(=O)c2O)c(C)c1,23.0,-28.0,32.0,7.0,15.0,-18.4
CCOC(=O)C(C(=O)OCC)c1cc(Br)c2noc3c2c1C(=O)c1ccccc1-3,39.0,10.0,43.0*,29.0,43.0*,-8.9
O=C1CC(=C2c3ccccc3-c3ccccc32)C(=O)N1CCCCN1CCN(c2ccccc2)CC1,0.0,-1.0,0.0,-2.0,0.0,28.3*
CCOc1cc(S(=O)(=O)Nc2ccccn2)ccc1F,89.0*,·,·,28.0,22.0,-25.0
COc1cc2c(cc1OC)C(c1ccccc1F)OC(=O)C2 (stereo not drawn),98.0*,97.0*,59.0*,72.0*,89.0*,-22.3
Cc1nonc1NC(=O)CSc1nnc(-c2ccoc2C)n1C,33.0,23.0,44.0*,43.0*,24.0,-13.3
COc1cc(/C(C)=N/NC(=O)Cc2c(C)[nH][nH]c2=O)ccc1O,-7.0,-9.0,-18.0,-11.0,-6.0,-16.4
CCC1=NNc2cccc3c(OC)ccc1c23,64.0*,100.0*,56.0*,75.0*,66.0*,-2.8
COc1cc2c(cc1OC)C(C(=O)N1CCCCC1)C(c1ccccc1F)N(C)C2=O (stereo not drawn),0.0,-1.0,-2.0,-21.0,0.0,-0.1
O=C(Cc1ccc([N+](=O)[O-])cc1)Nc1cc(C(F)(F)F)cc(C(F)(F)F)c1,·,·,·,·,·,-7.2
Cc1cc2cc(C=C(C#N)C#N)c(Cl)nc2cc1C,1.0,0.0,2.0,-3.0,0.0,-19.6
Cc1cc(N)ccc1N1CCCC1,66.0*,87.0*,73.0*,64.0*,75.0*,-33.6
Cc1ccc(C)c(N2C(=O)CN=C2Nc2ccccc2Cl)c1,-11.0,-9.0,-11.0,-8.0,0.0,25.2*
C=CCn1c(C)c(C(C)=O)c(N2CCOCC2)nc1=S,29.0,29.0,48.0*,38.0,29.0,-20.4
CCOC(=O)C1CCN(C(=O)Nc2ccc3nc(-c4ccco4)c(-c4ccco4)nc3c2)CC1,35.0,15.0,60.0*,19.0,38.0,-8.6
CC(C)CN1C(=O)NC(NS(=O)(=O)c2ccc(N)cc2)(C(F)(F)F)C1=O (stereo not drawn),2.0,-4.0,7.0,-4.0,-2.0,-13.9
O=C(CCN1C(=O)C2C3C=CC(C3)C2C1=O)N1CCN(c2ccc([N+](=O)[O-])cc2)CC1 (stereo not drawn),-4.0,-5.0,-5.0,-2.0,-3.0,-13.7
Cc1nc2ccc(NC(=O)N3CCCCC3)cc2nc1C,-4.0,-7.0,-5.0,-8.0,-7.0,2.4
CCn1c(C)nc2cc(C(=O)N/N=C/c3ccc(O)c(O)c3O)ccc21,34.0,9.0,52.0*,13.0,38.0,-2.7
Cc1cc(N)ccc1-n1c(C)ccc1C,-3.0,-1.0,-3.0,0.0,-2.0,-18.9
CC(C)S(=O)(=O)c1cnc(-c2ccccn2)nc1N,·,·,·,·,·,-27.4
SMILES,Bcl-2 Bim block,Bim-Bcl-B,Bfl-1 Bim block,Bim-Bcl-XL,Bcl-W Bim block,Furin inhibitor
COc1ccc(-c2noc(COc3ccc4c(c3)OCO4)n2)cc1,-1.0,0.0,0.0,-1.0,-1.0,-12.8
Cc1cc(NC(=S)Nc2ccc(C)c(Cl)c2)n[nH]1,0.0,-8.0,0.0,-2.0,-4.0,-18.7
COC(=O)c1[nH]c2cc(OC)ccc2c1NC(=O)CCN1CCCCC1,-2.0,0.0,-2.0,0.0,0.0,34.4*
COc1ccc(Cc2n[nH]c(=S)n2NC(=O)Nc2ccc(Cl)c(Cl)c2)cc1,·,·,·,·,·,-22.1
CCn1c(C)c(C(C)=O)c(N2CCCCC2)nc1=S,-9.0,2.0,-4.0,-4.0,-1.0,-11.8
COC(=O)CSc1nnnn1-c1ccccc1,0.0,0.0,2.0,-1.0,-4.0,-15.3
COc1cccc(C(=O)/C=C/Nc2ccc(S(=O)(=O)Nc3onc(C)c3C)cc2)c1,82.0*,78.0*,53.0*,3.0,17.0,-16.2
O=C(Nc1ccc2nc(-c3ccco3)c(-c3ccco3)nc2c1)N1CCCCCC1,31.0,10.0,54.0*,19.0,35.0,-8.6
CSc1n[nH]c(NCc2ccc(C)cc2)n1,3.0,-2.0,0.0,-3.0,1.0,26.8*
C=C(C(=O)c1ccccc1)C(C)C(=C)C(=O)c1ccccc1,5.0,5.0,4.0,7.0,10.0,-8.0
CCC(=O)Nc1ccccc1C(=O)OCC(=O)c1cccc2ccccc12,1.0,-1.0,0.0,1.0,0.0,-14.0
Cc1nc2ccccc2n1C1CCN(CC(=O)NCc2ccc(F)cc2)CC1,59.0*,64.0*,30.0,1.0,1.0,-23.4
COc1ccc(NC(=O)CN2CCC(n3c(C)nc4cc(F)ccc43)CC2)c(OC)c1,-4.0,-4.0,-2.0,-3.0,-4.0,-22.4
Cc1ccccc1N1CCN(CCCCN2C(=O)C3CCCN3C2=O)CC1 (stereo not drawn),0.0,-2.0,1.0,-7.0,-1.0,-5.4
Cc1cnnn1-c1ccc(C(=O)CCl)cc1,36.0,34.0,60.0*,33.0,60.0*,-6.1
COCCN=C1Sc2nc3cc4c(cc3cc2CN1CC1CCCO1)OCO4 (stereo not drawn),-2.0,-2.0,0.0,3.0,0.0,-18.0
Cc1ccc(NC(=O)NCc2ccccn2)cc1,0.0,-1.0,-3.0,0.0,0.0,-11.5
c1coc(C2Nc3cccc4cccc(c34)N2)c1,16.0,4.0,42.0*,11.0,36.0,-15.4
COc1ccc(NC(=S)N/N=C/c2cccn2Cc2ccc(F)cc2)cc1,0.0,-2.0,6.0,-2.0,-1.0,-11.3
COc1cccc2c1C(=O)c1c(O)c3c(c(O)c1C2=O)C[C@@](O)(C(=O)CO)C[C@@H]3O[C@H]1C[C@H](N)[C@H](O)[C@H](C)O1,54.0*,86.0*,60.0*,57.0*,59.0*,5.1
COc1ccc(N2C(=O)/C(=C/c3ccc([N+](=O)[O-])cc3)N=C2C)cc1,0.0,-5.0,-6.0,-2.0,-1.0,-20.7
c1ccc2c(c1)C(=Nn1cnnc1)c1ccccc1-2,-7.0,-6.0,-12.0,2.0,0.0,26.3*
O=C(Cn1ncc2c(=O)oc3ccccc3c21)NC1CC1,-8.0,-8.0,-17.0,-8.0,-1.0,-25.9
